Records with an inconclusive call do not appear. Activity calls are given as the source filed them. The calls were made as follows: active = hit-call score of the fitted dose curve at least 0.9, where 1 is the maximum; inconclusive = response in the unintended direction; inactive = score below 0.9.
Target: human CYP2D6, CYP2D6 (gene 1565) (UniProt P10635)
Assay: NVS_ADME_hCYP2D6: NovaScreen (NVS) CYP450-related Enzyme Activity (ADME) Assay for human CYP2D6 (AID 2283107)
Outline: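 Cell-free assay using recombinant human CYP2D6 expressed in insect cells, with a fluorogenic substrate read after 1 h. Primary screen in duplicate at 10 uM; actives followed up in concentration series. Loss of signal fitted relative to acetonitrile.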

Sequence of human CYP2D6, CYP2D6 (gene 1565) (P10635 whole entry, looked up): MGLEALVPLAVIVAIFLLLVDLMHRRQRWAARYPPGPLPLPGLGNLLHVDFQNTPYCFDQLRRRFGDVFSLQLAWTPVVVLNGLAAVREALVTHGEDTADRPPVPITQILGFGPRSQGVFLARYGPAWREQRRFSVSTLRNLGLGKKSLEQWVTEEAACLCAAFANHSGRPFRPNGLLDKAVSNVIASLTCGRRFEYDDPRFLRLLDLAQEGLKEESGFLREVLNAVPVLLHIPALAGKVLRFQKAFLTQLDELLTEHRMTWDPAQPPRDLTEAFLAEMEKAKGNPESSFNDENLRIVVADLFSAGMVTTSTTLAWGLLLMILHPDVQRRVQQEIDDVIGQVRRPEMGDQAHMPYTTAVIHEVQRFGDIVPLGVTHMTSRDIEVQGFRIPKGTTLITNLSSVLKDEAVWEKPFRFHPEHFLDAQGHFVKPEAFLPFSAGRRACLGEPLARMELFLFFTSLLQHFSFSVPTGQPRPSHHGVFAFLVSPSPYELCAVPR

Row | SMILES | AC50 | outcome
1 | CCOc1ccc2c(c1)C(C)=CC(C)(C)N2 | 3.51 µM (active) | 
2 | CCCCCCC(=O)OCC |  | inactive
3 | Oc1ccc2c(c1)OC[C@@H](N1CCC(O)(c3ccc(F)cc3)CC1)[C@H]2O |  | inactive
4 | CCOC(=O)CCC(=O)OCC |  | inactive
5 | O=C(O)Cc1ccccc1Nc1c(Cl)cccc1Cl |  | inactive

Target: human CYP2C9, CYP2C9 (gene 1559) (UniProt P11712)
Assay: NVS_ADME_hCYP2C9: NovaScreen (NVS) CYP450-related Enzyme Activity (ADME) Assay for human CYP2C9 (AID 2283108)
Experimental: NVS_ADME_hCYP2C9 is a biochemical, single-readout assay that uses extracted gene-proteins from SF9 in a cell-free assay. Measurements were taken 0.75 hour after chemical dosing in a 96-well plate.NVS_ADME_hCYP2C9 is one of one assay component(s) measured or calculated from the NVS_ADME_hCYP2C9 assay. It is designed to make measurements of enzyme activity, a form of enzyme reporter, as detected with fluorescence intensity signals by Fluorescence technology.Data from the assay component NVS_ADME_hCYP2C9 was analyzed into 1 assay endpoint. This assay endpoint, NVS_ADME_hCYP2C9, was analyzed in the positive analysis fitting direction relative to Acetonitrile as the negative control and baseline of activity. Using a type of enzyme reporter, loss-of-signal activity can be used to understand changes in the enzymatic activity as they relate to the gene CYP2C9. Furthermore, this assay endpoint can be referred to as a primary readout, because this assay has produced multiple assay endpoints where this one serves a enzymatic activity function. To generalize the intended target to other relatable targets, this assay endpoint is annotated to the cyp intended target family, where the subfamily is xenobiotic metabolism.
Binding assays used specific radioligands (tritiated, iodinated) with non-radioactive competitive displacement ligands in agonist or antagonist protocols (as indicated) and various reference compounds and inhibitors to titrate specific binding to receptors and transporters. Most enzyme assays (CYPs, kinases, phosphatases, proteases, HDACs) used recombinant protein and specific substrates (fluorescence mostly, some colorimetric and radioactive) and inhibitors, followed by a biochemical separation of substrate and product. All assays for the biochemical HTS were initially run in duplicate at a single concentration (10 uM for CYP450 assays and 25 uM for all others). […] Each assay was run with positive and negative controls, and concurrent controls on every plate. The follow-up (secondary) screen tested active chemical-pairs in concentration series, as well as a few additional assays not tested in the primary screen, some selected negative inactives, and several cases re-run in the concentration series for confirmatory purposes.

Sequence of human CYP2C9, CYP2C9 (gene 1559) (P11712 whole entry, looked up): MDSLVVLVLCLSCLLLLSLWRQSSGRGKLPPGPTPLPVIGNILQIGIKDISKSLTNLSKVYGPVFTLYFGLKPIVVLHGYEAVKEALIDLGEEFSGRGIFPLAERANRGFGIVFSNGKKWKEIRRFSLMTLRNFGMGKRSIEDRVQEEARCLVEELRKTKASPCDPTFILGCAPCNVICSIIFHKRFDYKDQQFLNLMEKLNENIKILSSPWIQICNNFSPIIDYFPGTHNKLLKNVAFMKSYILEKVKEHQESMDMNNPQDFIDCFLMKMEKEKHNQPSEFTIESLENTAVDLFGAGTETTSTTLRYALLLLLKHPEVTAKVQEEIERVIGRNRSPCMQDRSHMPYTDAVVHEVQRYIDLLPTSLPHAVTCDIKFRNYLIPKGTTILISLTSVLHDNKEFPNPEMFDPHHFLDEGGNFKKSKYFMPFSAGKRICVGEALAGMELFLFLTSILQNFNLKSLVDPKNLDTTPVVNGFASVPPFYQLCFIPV

Row | SMILES | AC50 | outcome
6 | CCCCC(CC)COC(=O)CC(C(=O)OCC(CC)CCCC)S(=O)(=O)O (configuration not stated) | 3.5 µM (active) | 
7 | Nc1nc(N)c2nc(CNc3ccc(C(=O)N[C@@H](CCC(=O)O)C(=O)O)cc3)cnc2n1 | 12.3 µM (active) | 
8 | CCOc1ccc2c(c1)C(C)=CC(C)(C)N2 | 10 µM (active) | 
9 | CC1=C(/C=C/C(C)=C/C=C/C(C)=C/CO)C(C)(C)CCC1 | 18.2 µM (active) | 
10 | CC=Cc1ccc(O)c(OC)c1 |  | inactive
11 | CCCCCCC(=O)OCC | 14.8 µM (active) | 
12 | CCOC(=O)CCC(=O)OCC |  | inactive

From PubChem BioAssay (EPA / NIEHS)
